Source: PubChem (National Center for Advancing Translational Sciences (NCATS))
Most compounds without a hit are left out; they make up all but 21% or so of the library.
Shiga toxin inh = inhibitors of Shiga toxin in Vero cells. Vero cells, Shiga toxin protein synthesis inhibition reporter. inhibition, % at 38.7 µM. 9.2% of 290,000 active; in the data active = inhibition mostly above about 28%, no sharp cut-off; inactive = mostly below about 43%
CHX counter = counter-screen hit for Shiga toxin inhibitors, cycloheximide | max response, % | cell reporter, cycloheximide protein synthesis inhibition counterscreen | 12% of 300,000 active; in the data active = max response mostly above about 13%, no sharp cut-off; inactive = mostly below about 14%; also: read at 38.3 µM for the half of the compounds with a filed dose
Pf growth 96h = inhibits malaria parasite growth, 96 h. AID 504834. 6.9% of 320,000 active. Potency, µM (top dose mostly 28.7 µM), most hits filed as inhibitors. P. falciparum luciferase reporter growth, 96 h
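Erythrocytes infected with luciferase-expressing P. falciparum were dispensed at 2% hematocrit and 0.05% parasitemia (final), then incubated with compounds 96 hours at 37 C in 5% CO2. Luminescence after detection reagent addition reported growth.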
Pf growth 48h = P. falciparum growth inhibition at 48 hours (one generation); P. falciparum luciferase growth in erythrocytes, 48 h; Potency, µM (series often up to 28.7 µM), most hits filed as inhibitors; 5.9% of 310,000 active
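Luminescence readout; reporter = integrated firefly luciferase in P. falciparum. RBC culture at 2% hematocrit, 0.1% parasitemia final, 37 C/5% CO2; decreased signal taken as growth inhibition.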
Of the large screens only hits and unclear results are named; the others gave an inactive call; ! = not active in a repeat. Unless noted, calls follow the shape of the dose curve; as a rule, active = well fitted inhibition curve with a large enough effect; inconclusive = small, poorly fitted or top-dose-only effect, or another doubt; inactive = no such curve, though single readings can be large or run the other way.

Cc1cc(C)n(C(=O)CCCn2cc([N+](=O)[O-])cn2)n1	Pf growth 96h inconclusive
CCOc1ccc(/C(O)=C2/C(=O)C(=O)N(CCN(CC)CC)C2c2ccco2)cc1 (stereo not drawn)	Pf growth 96h inconclusive
O=C(CSc1nnc(NC(=O)c2cccc(Br)c2)s1)NCC1CCCO1 (stereo not drawn)	none
C/C=C\C=C/C(=O)Nc1cccc(C2=NOC3(C2)C[C@H](C(N)=O)N(C(=O)Cc2ccc([N+](=O)[O-])cc2)C3)c1 (stereo partly drawn)	Pf growth 96h inconclusive, Pf growth 48h inconclusive
COc1ccc(CNC(=O)CCC(=O)Nc2nnc(CC(C)C)s2)cc1	none
Cc1ccc(NC2=NC(c3ccc(F)cc3)n3c(nc(C)cc3=O)N2)cc1 (stereo not drawn)	Pf growth 96h inconclusive, Pf growth 48h inconclusive
Cc1[nH]c(-c2ccco2)nc1C(=O)O	Pf growth 96h 6.57µM
CC(=O)Nc1ccc(NC(=O)c2ccc(-n3c(C)ccc3C)cc2)cc1	Pf growth 96h inconclusive
COc1ccc(C(C)=O)cc1CS(=O)(=O)CC(=O)NCCc1c[nH]c2ccccc12	Pf growth 96h 10µM, Pf growth 48h 5.2µM (no result: Shiga toxin inh, CHX counter)
Cc1csc(=O)n1CC(=O)Nc1ccc(C(C)C)cc1	none (no result: Shiga toxin inh, CHX counter)
O=C(NCc1nc2ccccc2[nH]1)C1=C[C@@H](c2ccc(Br)cc2)C[C@@H](OCc2ccc(CO)cc2)O1	Pf growth 96h inconclusive, Pf growth 48h inconclusive
O=C1CCc2cc(S(=O)(=O)NCc3ccccc3Cl)cc3c2N1CC3	none (no result: Shiga toxin inh, CHX counter)
CC(=O)Nc1ccccc1C(=O)OCc1ccc(F)cc1	CHX counter 32
O=C1NC[C@H](Cc2ccc(O)cc2)N(CCc2cccc3ccccc23)C1=O	Pf growth 96h inconclusive
CC(C)(C)c1c(Cl)c(O)c(-c2ccccc2)c(=O)n1-c1ccccc1	Pf growth 48h inconclusive
COc1ccc(-c2cn(CCCOCc3ccccc3)nn2)cc1	Shiga toxin inh 24.7, CHX counter 16.4, Pf growth 96h inconclusive, Pf growth 48h inconclusive
O=C(/C=C/c1ccc(F)cc1)c1ccccc1Br	CHX counter 20, Pf growth 96h inconclusive
O=[N+]([O-])c1cccc2c(N3CCCC3)ccnc12	CHX counter 21, Pf growth 48h inconclusive
O=C(NCc1ccco1)C(c1cccnc1)N(C(=O)Cn1nnc2ccccc21)c1ccc(F)cc1 (stereo not drawn)	Pf growth 96h inconclusive, Pf growth 48h inconclusive
CC(C)(C)N(Cc1ccccc1)C(=O)COC(=O)CN1C(=O)NC2(CCCC2)C1=O	Pf growth 96h inconclusive
Cc1occc1C(=O)NNC(=S)Nc1ccccc1C(F)(F)F	Shiga toxin inh 56.4, CHX counter 26.5, Pf growth 96h inconclusive
CCOC(=O)C1=C(COC(=O)COc2ccccc2C#N)NC(=O)NC1C (stereo not drawn)	none (no result: Shiga toxin inh, CHX counter)
CCCC(=O)N1CCN(c2nc3ccc(Br)cc3s2)CC1	Shiga toxin inh 46.4, CHX counter 43.9
O=C(COC(=O)C(Cc1ccccc1)NC(=O)c1ccccc1)c1ccccc1 (stereo not drawn)	Shiga toxin inh 37.0, CHX counter 24.0
CC(=O)c1c(C)[nH]c(C(=O)Nc2ccc3c(c2)OCCO3)c1C	Shiga toxin inh 99, CHX counter 38
C=C(C)c1cccc(C(C)(C)NC(=O)Nc2ncccn2)c1	Pf growth 96h 8.3µM, Pf growth 48h inconclusive
Cc1csc2c(SCC(=O)NNC(=O)C(Cl)Cl)ncnc12	Pf growth 96h inconclusive, Pf growth 48h 3.3µM
Cc1ccc(S(=O)(=O)NCC(=O)N(CC(=O)NCC2CCCO2)Cc2ccco2)cc1 (stereo not drawn)	CHX counter 10
CCOC(=O)Cc1csc(NC(=O)/C=C/c2ccccc2Cl)n1	Shiga toxin inh 71.3, CHX counter 37.8
CCCCN(CC)C(=O)c1ccc(Cl)cc1	none
C=C1CCN(C(Cc2ccccc2)C(=O)O)S(=O)(=O)c2ccccc21 (stereo not drawn)	none (no result: Pf growth 96h, Pf growth 48h)
O=C(CN1C(=O)/C(=C\c2cccc(Br)c2)Oc2ccccc21)NCC1CCCO1 (stereo not drawn)	Pf growth 96h 13µM, Pf growth 48h inconclusive
CC(C)N(C(=O)C[n+]1ccsc1N)c1ccccc1	none
CC(C)(C)CC(=O)NC(=S)Nc1ccccc1C(F)(F)F	Pf growth 48h inconclusive
COc1ccc(OC)c(NC(=O)c2ccccc2N(Cc2ccccc2)S(C)(=O)=O)c1	Pf growth 48h inconclusive
Cc1ccn2cc(-c3ccc(O)c(O)c3)nc2c1	Pf growth 96h inconclusive
Cc1ccc(NC(=O)CSCc2ccco2)cc1	Shiga toxin inh 105, CHX counter 23
O=C(N/N=C/c1ccc([N+](=O)[O-])cc1)c1cccc(N2CCCC2=O)c1	none
CN1CCN(C(=O)C2CCCN(S(=O)(=O)c3ccc(Cl)cc3)C2)CC1 (stereo not drawn)	none
O=C(CN1C(=O)NC2(CCCCCCC2)C1=O)Nc1ccc(Cl)cc1	none (no result: Shiga toxin inh, CHX counter)
O=C(N/N=C/c1ccccn1)c1sc2ccccc2c1Cl	Shiga toxin inh 89, CHX counter 44, Pf growth 96h inconclusive, Pf growth 48h inconclusive
c1ccc(-c2oc3ncnc(NCCCN4CCOCC4)c3c2-c2ccccc2)cc1	Pf growth 96h inconclusive, Pf growth 48h inconclusive
COc1cc(NS(=O)(=O)c2ccc([N+](=O)[O-])cc2)c2ncccc2c1	none (no result: Pf growth 96h, Pf growth 48h)
O=C(CCS(=O)(=O)c1ccccc1)NC12CC3CC(CC(C3)C1)C2	CHX counter 25.2 (no result: Pf growth 48h)
C=CCOC(=O)C1=C(C)NC(C)=C(C(=O)OCC=C)C1c1ccco1	Pf growth 96h inconclusive, Pf growth 48h inconclusive
COc1ccccc1/C=C(/NC(=O)c1ccc(Cl)cc1Cl)C(=O)O	Pf growth 96h 8.28µM
CCOc1ccccc1NC(=O)c1cc(-c2ccncc2)nc2c(Cl)cccc12	Pf growth 48h 5.2µM
O=C(COC(=O)c1ccccc1NC(=O)c1ccco1)NCCC1=CCCCC1	CHX counter 30 (no result: Pf growth 96h)
Cc1csc(NC(=O)Cc2ccc(Br)cc2)n1	CHX counter 31
C/C(=N\NC(=O)C1(C)CC1(Br)Br)c1ccc(NC(=O)c2ccc(C)o2)cc1 (stereo not drawn)	Shiga toxin inh 53.8, CHX counter 23.8, Pf growth 96h 9.28µM, Pf growth 48h inconclusive
CCN(C(=O)CSC1=Nc2ccccc2C2CC=NN12)C1CCS(=O)(=O)C1 (stereo not drawn)	Pf growth 96h inconclusive
COc1ccc(S(=O)(=O)N2CCCC(C(=O)NCCN3CCOCC3)C2)cc1C (stereo not drawn)	Pf growth 48h inconclusive
CC(C)(C)NC(=S)Nc1cccc(C(F)(F)F)c1	Pf growth 96h inconclusive, Pf growth 48h inconclusive
CN(C(=O)CCc1nc2ccccc2s1)c1ccccc1	CHX counter 21
O=C(CCCOc1ccccc1)Nc1ccc(S(=O)(=O)N2CCOCC2)cc1	Pf growth 96h inconclusive, Pf growth 48h 12µM
CC1(C)Cc2c(cnn2-c2ccccc2)-c2c1c1ccccc1n2CC(O)CCl (stereo not drawn)	Pf growth 96h inconclusive, Pf growth 48h 12µM
COc1ccccc1C(CCNCc1ccc(N(C)C)cc1)c1ccc(OC(C)C)cc1 (stereo not drawn)	Pf growth 96h 13.1µM, Pf growth 48h 8.28µM
O=C(CSc1nc2ccc(NC(=O)c3ccccc3C(=O)O)cc2s1)Nc1ccc(F)c([N+](=O)[O-])c1	Shiga toxin inh 30
COc1ccc(CCC(C)NCc2cc(OC)cc(OC)c2)cc1 (stereo not drawn)	none
COc1ccc2c(c1)CCc1c(C(=O)N3CCCc4ccccc43)noc1-2	CHX counter 27.1, Pf growth 48h 6.57µM
COc1ccc(SCC(Cc2ccccc2)N2CCN(CCc3ccccc3)CCC2=O)cc1 (stereo not drawn)	none (no result: Pf growth 96h, Pf growth 48h)
COc1cc(Cl)ccc1OCc1cc(C(=O)N2C[C@]3(C)C[C@H]2CC(C)(C)C3)no1	Shiga toxin inh 111, CHX counter 72, Pf growth 48h inconclusive
